The source of these data is the supplement of paper PMC7156485.

Each structure is given as a SMILES string.
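Throughout, for H1.0 immunofluorescence intensity relative to DMSO: TDF is a line of transformed human dermal fibroblasts of mesenchymal origin.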
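Throughout, for cell number relative to DMSO: TDF denotes transformed human dermal fibroblasts of mesenchymal origin.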

In one assay the test system is TDF. In words: cell number relative to DMSO (% of DMSO); higher = more cells (less growth inhibition / toxicity). The conditions noted are these: concentration: 10 µM; 24 h. The procedure, abridged:
(§1)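 HCC1569 and TDF cells (800 per well, 384-well plates, RPMI with 10% FBS) were treated with compounds at 10 µM for 24 h at 37 °C, in triplicate. Cells were fixed in 3.7% formaldehyde and stained with a rabbit anti-H1.0 antibody, an AlexaFluor 647 secondary and DAPI; six fields per well were imaged at ×10. H1.0 nuclear intensity or cell number is expressed as percent of the plate DMSO control, taking the median of replicates. HCC1569 values were smoothed for positional effects.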
Compound `CC(=O)OC1(C(C)=O)CCC2C3CC(C)C4=CC(=O)CCC4(C)C3CCC21C` (centres undefined) [Medroxyprogesterone 17-Acetate] registered a cell number of 112. Regarding `Nc1c2c(nc3ccccc13)CCCC2O.O=C(O)C=CC(=O)O` (centres undefined) [Hydroxytacrine maleate], the cell number was determined as 103. On to `O=P(O)(O)C(O)(Cc1cccnc1)P(=O)(O)O` [Risedronic acid], for which the cell number turned out to be 103. As for `O=C(Nc1cccc(C(F)(F)F)c1)Nc1cc(S(=O)(=O)NC2CC2)ccc1-c1ccsc1`, the cell number amounted to 89.5. Still for that read-out and setting: for `CN(C)[C@@H](CCOc1cccc2ccccc12)c1ccccc1.Cl` the value was 92.4. Same read-out and setting: for `C=CCc1ccccc1OCC(O)CNC(C)C.Cl` (centres undefined) [Alprenolol.HCl] the value was 105; for `CS(=O)(=O)O.N=C(N)SCCc1ccc(OCc2ccc([N+](=O)[O-])cc2)cc1`, 78.2; for `O=c1cc(N2CCNCC2)oc2c(-c3ccccc3)cccc12`, 98.3. Same read-out and setting: next, `CCCCCCCCCCCCCCC(C(=O)O)=C(C)C(=O)O` [Chaetomellic acid A]: 93.6.

The test system of another assay is TDF. In words: H1.0 immunofluorescence intensity relative to DMSO (% of DMSO); higher = stronger H1.0 induction, active = 120 or more. The conditions noted are these: concentration: 10 µM; 24 h. The procedure, abridged:
as §1
`Cc1cc(C)c(S(=O)(=O)Nc2cccc(C(F)(F)F)c2)c(C)c1`: the H1.0 immunofluorescence intensity was 105 (inactive). Still for that read-out and setting: next, `CC1(C)CCC(C)(C)c2cc(C(=O)Nc3ccc(C(=O)O)cc3)ccc21`: 91.8 (inactive); `CC(C=CC1=C(C)CCCC1(C)C)=CC=CC(C)=CC(=O)Nc1ccc(O)cc1` [Fenretinide]: 97.8 (inactive). Regarding `CC(CCC(=O)NCCS(=O)(=O)O)C1CCC2C3C(O)CC4CC(O)CCC4(C)C3CC(O)C12C` (centres undefined) [Taurocholic acid], the H1.0 immunofluorescence intensity was 97.8 (inactive). On the same count and under the same terms, for `O=C(O)c1cc(O)ccc1O` [Gentisic acid] the value was 98.5 (inactive); for `O=C1CC(=O)c2c(Cl)c(Cl)c(Cl)c(Cl)c21` [4,5,6,7-tetrachloro-1H-indene-1,3(2H)-dione], 117 (inactive); for `CCCCCCCCCCCCCCCCCC(=O)NCC(COP(=O)([O-])OCC[N+](C)(C)C)OC` (racemic) [rac-2-Methoxy-3-octadecanamido-1-propylphosphocholine], 95.2 (inactive).

Consider `CN(c1ncccc1CNc1nc(Nc2ccc3c(c2)CC(=O)N3)ncc1C(F)(F)F)S(C)(=O)=O`, for which the H1.0 immunofluorescence intensity was 116 (inactive). Same read-out and setting: for `CS(=O)(=O)c1ccc(C(O)C(COC(=O)CN)NC(=O)C(Cl)Cl)cc1` (centres undefined) [Thiamphenicol glycinate] the value was 98.4 (inactive); for `CCCCCCC=CC=CCCCCCCCC(=O)O` [9(Z), 11(Z)-octadecadienoic acid], 107 (inactive); for `CCC1OC(=O)C(C)C(OC2CC(C)(OC)C(O)C(C)O2)C(C)C(OC2OC(C)CC(N(C)C)C2O)C(C)(O)CC(C)C(=NOCOCCOC)C(C)C(O)C1(C)O` (centres undefined) [Roxithromycin], 95.2 (inactive). Still for that read-out and setting: for `Br.Br.N=C(N)SCCc1cnc[nH]1` [Imetit dihydrobromide] the value was 94.8 (inactive); for `CC(C=CC1=C(C)CCCC1(C)C)=CC=CC(C)=CC(=O)O` [Retinoic acid], 95.8 (inactive); for `CCc1[nH]c(-c2ccc(OC)cc2)nc1-c1ccncc1`, 97 (inactive). On the same count and under the same terms, for `CCCCCC(=O)C=CC=CCCCCCCCC(=O)O` [13-Ketooctadecadienoioc acid] the value was 95.9 (inactive). As to `CNc1ncnc2c1ncn2C1OC(CO)C(O)C1O` (centres undefined) [N6-Methyladenosine], the H1.0 immunofluorescence intensity was 93.9 (inactive). Still for that read-out and setting: for `C=CCc1ccccc1OCC(O)CNC(C)C.Cl` (centres undefined) [Alprenolol hydrochloride] the value was 103 (inactive); for `CC12CCC(=O)C=C1CCC1C2C(=O)CC2(C)C1CCC2(O)C(=O)CO` (centres undefined) [Cortisone], 106 (inactive); for `CCCCCC=CCC(O)C=Cc1cccc(CC(O)CCCCO)n1` (centres undefined), 95.9 (inactive).

With `CC(C)(C(=O)O)c1ccc(C(O)CCCN2CCC(C(O)(c3ccccc3)c3ccccc3)CC2)cc1.Cl` (centres undefined) [Fexofenadine hydrochloride], the H1.0 immunofluorescence intensity was 91.2 (inactive).

With `CC12C=CC(=O)C=C1CCC1C3CC(O)C(O)(C(=O)CO)C3(C)CC(O)C12F` (centres undefined) [Triamcinolone], the H1.0 immunofluorescence intensity was 86.8 (inactive). The same measure, in the same setting: next, `O=C(CCCN1CCC(O)(c2cccc(C(F)(F)F)c2)CC1)c1ccc(F)cc1` [Trifluperidol]: 97.3 (inactive); `CC(C)n1cnc2c(NCc3ccccc3)nc(NCCCO)nc21` [Bohemine]: 100 (inactive).

As to `CC(C)(Sc1ccc(CCN(CCCCC2CCCCC2)C(=O)NC2CCCCC2)cc1)C(=O)O`, the H1.0 immunofluorescence intensity is 95.7 (inactive). Still for that read-out and setting: for `C[N+](C)(C)CCOC(N)=O.[Cl-]` [Carbachol] the value was 100 (inactive); for `CN(C)CCCCSC(=N)N.Cl.Cl`, 93.8 (inactive). For `Cl.N=C(N)c1ccccc1` [Benzamidine hydrochloride], the H1.0 immunofluorescence intensity is 94 (inactive). Still for that read-out and setting: for `CC(N)(COP(=O)(O)O)C(=O)O` (centres undefined) [2-methyl-O-phosphonoserine] the value was 96 (inactive); for `O=C(NC(NC(=S)Nc1ccc(F)c([N+](=O)[O-])c1)C(Cl)(Cl)Cl)C(c1ccccc1)c1ccccc1` (centres undefined), 108 (inactive).

On to `Brc1c(Br)c(Br)c2[nH]cnc2c1Br` [4,5,6,7-tetrabromo-1H-benzimidazole], for which the H1.0 immunofluorescence intensity was 111 (inactive). The same measure, in the same setting: for `CNCCC(Oc1ccc(C(F)(F)F)cc1)c1ccccc1.Cl` (stereo not drawn) [R-(-)-Fluoxetine hydrochloride] the value was 110 (inactive). Still for that read-out and setting: next, `CC(=O)OC1(C(C)=O)CCC2C3CC(C)C4=CC(=O)CCC4(C)C3CCC21C` (centres undefined) [Medroxyprogesterone 17-Acetate]: 102 (inactive); `Nc1c2c(nc3ccccc13)CCCC2O.O=C(O)C=CC(=O)O` (centres undefined) [Hydroxytacrine maleate]: 96.8 (inactive); `O=P(O)(O)C(O)(Cc1cccnc1)P(=O)(O)O` [Risedronic acid]: 100 (inactive). Still for that read-out and setting: for `O=C(Nc1cccc(C(F)(F)F)c1)Nc1cc(S(=O)(=O)NC2CC2)ccc1-c1ccsc1` the value was 94.6 (inactive).

For the compound `CN(C)[C@@H](CCOc1cccc2ccccc12)c1ccccc1.Cl`, the H1.0 immunofluorescence intensity is 104 (inactive). Regarding `C=CCc1ccccc1OCC(O)CNC(C)C.Cl` (centres undefined) [Alprenolol.HCl], the H1.0 immunofluorescence intensity was 90.6 (inactive). On the same count and under the same terms, next, `CS(=O)(=O)O.N=C(N)SCCc1ccc(OCc2ccc([N+](=O)[O-])cc2)cc1`: 125 (active); `O=c1cc(N2CCNCC2)oc2c(-c3ccccc3)cccc12`: 92.8 (inactive). The same measure, in the same setting: next, `CCCCCCCCCCCCCCC(C(=O)O)=C(C)C(=O)O` [Chaetomellic acid A]: 104 (inactive).
